Measurements taken from PubChem BioAssay (NCATS).
Inconclusive results are not listed. Where a call stands in place of a potency, no number is given. Activity calls are given as the source filed them. Calls come from the whole dose curve; as a rule, active = well fitted cell-killing curve with a large enough effect; inconclusive = small, poorly fitted or top-dose-only effect, or effect the other way; inactive = flat fitted curve, though single readings scatter.

tested on: OV90; assay: Primary qHTS to identify gynecologic anti-cancer compounds using libraries of approved drugs and bioactive compounds (AID 1345084); conditions: Gynecologic cancer cell panel viability, ATPlite luminescence, 48 h; series mostly up to 57.5 µM; note: nearly all actives have a fitted effect of over 55% in size
Summary of the method: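 Cell viability after 48 h drug treatment, ATPlite luminescence readout; five doses.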
Potency is the fitted concentration of half-maximal effect.

| Structure (SMILES) | Potency |
| --- | --- |
| C1CN2CCC1CC2 | 25.1 µM (active) |
| CCC1(CC)C(=O)NC(=O)NC1=O | inactive |
| CC(C)(C)OC(=O)c1ncn2c1[C@@H]1CCCN1C(=O)c1c(Br)cccc1-2 | inactive |
| CN1C(=O)CN=C(c2ccccc2)c2cc([N+](=O)[O-])ccc21 | inactive |
| CCOC(=O)C(c1c(O)c2ccccc2oc1=O)c1c(O)c2ccccc2oc1=O | inactive |
| CNC(C)Cc1ccccc1OC (configuration not stated) | inactive |
| ClCc1cccc(Cl)c1 | inactive |
| CC(CC(C(N)=O)(c1ccccc1)c1ccccc1)N(C)C (configuration not stated) | inactive |
| CC1Sc2c(C(=O)O)c(=O)c3cc(F)c(N4CCNCC4)cc3n21 (configuration not stated) | inactive |
| O=C(CBr)Nc1ccc(Cl)cc1C(=O)c1ccccc1F | inactive |
| COP(=O)(OC)C(O)C(Cl)(Cl)Cl (configuration not stated) | inactive |
| C[C@H]1CNCCc2ccc(Cl)cc21 | inactive |
| COc1cc(N)c(Cl)cc1C(=O)NC1CN2CCC1CC2 (configuration not stated) | inactive |
| COC(=O)C1=CCCN(C)C1 | inactive |
| C[C@@H]1CN(C2CCC(C#N)(c3ccc(F)cc3)CC2)CC[C@]1(C(=O)O)c1ccccc1 (some centres not stated) | inactive |
| CCOC(=O)NC(O)C(Cl)(Cl)Cl (configuration not stated) | inactive |
| OC(O)C(Cl)(Cl)Cl | inactive |
| ClCCCN1CCN(c2cccc(Cl)c2)CC1 | inactive |
| C#C[C@]1(O)C=C[C@H]2[C@@H]3CCC4=CC(=O)CC[C@@H]4[C@H]3CC[C@@]21CC | inactive |
| O=c1[nH]c2cc(Cl)ccc2n1C1CCNCC1 | inactive |
| CC(C)(O)C(Cl)(Cl)Cl | inactive |
| C[N+]1(CCC(C(N)=O)(c2ccccc2)c2ccccc2)CCCCC1 | inactive |
